Data on seven molecules can be found in PubChem BioAssay (NCI).

Each structure is given as a SMILES string. This is part of a sample that, as a whole, favours compounds with a hit. Of some 83,000 tested, about 20% had one in any assay.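 Assay: single dose, 48 h. Readout: percent growth (0 = no net growth; negative = cell death). Active: <10.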 A number with no mark means an inactive call. Activity calls are given as the source filed them.

Holding throughout (assay): NCI-60 one-dose screen, 48 h (100 = growth as untreated, 0 = no growth, -100 = all killed)
Holding throughout (conditions): 10 µM unless noted

The test system of experiment [1] is NCI-H23 lung.
Experiment [2] deals with NCI-H226 lung.
Experiment [3] concerns NCI-H322M lung.
Experiment [4] has as its system HOP-62 NSCLC.
Experiment [5] deals with NCI-H460 lung.
Experiment [6] deals with NCI-H522 lung.
In experiment [7] the test system is A549/ATCC NSCLC.
Experiment [8] relates to 786-0 renal.
Experiment [9] concerns COLO 205 colon.
Experiment [10] concerns DU-145 prostate.
Experiment [11] has as its system K-562 leukemia.
Experiment [12] deals with MALME-3M melanoma.
For experiment [13], the system named is MDA-MB-231 breast.
Experiment [14] relates to RXF 393 renal.
Experiment [15] concerns SF-268 CNS.
The subject of experiment [16] is SF-295 CNS.
The subject of experiment [17] is SF-539 CNS.
Experiment [18] deals with UACC-257 melanoma.
In experiment [19] the test system is M14 melanoma.
Experiment [20] has as its system HCT-15 colon.

Regarding `O=C1CC(C(F)(F)F)=NN1C(=O)c1nn(-c2ccc(Cl)cc2)cc1O`, the growth was 101% in [1]; 79.8% in experiment [2]; 15.6% in experiment [3]; 70.2% in experiment [4]; 71.2% in [5]; 89.9% in experiment [6]. Moreover, the growth was 91.2% in [7]; 97.7% in [8]; 125% in experiment [9]; 83.6% in [10]; 96.7% in [11]; 146% in experiment [12]. For the same molecule, the growth in [13] was 81.9%; in [14], 78.1%; in experiment [15], 56.7%; in experiment [16], 81.3%; in [17], 82.7%; in experiment [18] it was 111%. Also, the growth was 88.4% in experiment [19] and 69.9% in [20].

With `CC(C)(C)c1ccc(C(O)CCCN2CCC(C(O)(c3ccccc3)c3ccccc3)CC2)cc1` (stereo unspecified), the growth in experiment [1] is 4.7% (active); in [2] it was 57.5%; in experiment [3], 53.8%; in [4], -79.5% (active); in [5] it was -84.9% (active); in experiment [6] it was -74.6% (active). In addition, the growth in experiment [7] was -39.8% (active); in experiment [8], -97.4% (active); in experiment [9] it was -86.9% (active); in experiment [10] it was -75.7% (active); in experiment [11], -39.9% (active); in experiment [12], -78.5% (active). Besides, the growth is -89.4% (active) in experiment [13]; -97.8% (active) in [14]; -65.6% (active) in experiment [15]; -69.7% (active) in experiment [16]; -76.4% (active) in experiment [17]; -78.2% (active) in [18]. In addition, in experiment [19], the growth was -91.3% (active).

Turning to `Cc1cc(N2CCOCC2)nc(N2CCOCC2)n1`, the growth in experiment [1] was 94.6%; in experiment [2] it was 110%; in experiment [3], 92.2%; in experiment [4], 82.2%; in experiment [5], 99.4%; in experiment [6], 78.6%. Also, the growth in [7] was 98.1%; in [8] it was 92.7%; in experiment [9], 118%; in experiment [10] it was 117%; in experiment [11], 112%; in [12] it was 107%. Besides, the growth in [13] is 114%; in [14], 118%; in [15], 100%; in experiment [16] it was 113%; in experiment [17], 97.5%; in [18], 105%. In [19], the growth is 105%.

Turning to `CCC(O)C(C)(C)C` (stereo unspecified), the growth was 102% in [1]; 106% in [2]; 127% in experiment [3]; 115% in [4]; 105% in experiment [5]; 106% in experiment [6]. Moreover, the growth in experiment [7] is 94.2%; in [8] it was 111%; in experiment [9] it was 114%; in experiment [10], 108%; in experiment [11], 108%; in [12] it was 117%. Further, the growth in experiment [13] was 117%; in experiment [14], 111%; in [15], 113%; in experiment [16], 97%; in experiment [17], 113%; in [18], 99.3%. In addition, the growth in experiment [19] was 105%.

Regarding `CCOc1cccc(C2CC(=O)Nc3cc4c(cc32)OCO4)c1` (stereo unspecified), the growth is 77.9% in [1]; 65% in experiment [2]; 91.1% in experiment [3]; 87% in experiment [4]; 94.2% in experiment [5]; 66.5% in experiment [6]. The growth in [7] was 94.2%; in experiment [8], 93.4%; in [9], 96.8%; in experiment [10], 94.5%; in [11], 48.2%; in [12], 83.4%. For the same molecule, the growth in [13] was 111%; in experiment [14], 78.8%; in experiment [15], 89.4%; in experiment [16] it was 76%; in experiment [17], 91.7%; in [18] it was 94.5%. The growth in experiment [19] was 102%; in experiment [20], 77.3%.

Consider `O=C1NCN(CCO)CN1`, for which the growth was 98.6% in experiment [1]; 105% in experiment [2]; 94.2% in [3]; 85.1% in experiment [4]; 105% in experiment [5]; 103% in experiment [6]. The growth is 101% in experiment [7]; 90.4% in experiment [8]; 120% in experiment [9]; 117% in [10]; 111% in [11]; 92.6% in experiment [12]. For the same molecule, the growth was 125% in experiment [13]; 107% in experiment [14]; 108% in [15]; 113% in [16]; 93.3% in experiment [17]; 96.7% in [18]. Besides, the growth in experiment [19] was 96.7%.

`COc1ccc2[nH]c(-c3ccccc3)cc2c1`: the growth in experiment [1] is 98.9%; in experiment [2], 96.5%; in [3], 120%; in [4], 115%; in experiment [5], 111%; in [6], 74.1%. In addition, the growth in experiment [7] is 96.2%; in [8], 103%; in [9], 110%; in experiment [10] it was 101%; in [11], 76.5%; in experiment [12] it was 122%. Moreover, the growth in [13] was 90%; in [14], 100%; in [15], 110%; in experiment [16] it was 105%; in [17], 103%; in [18] it was 87.5%. Further, the growth in experiment [19] was 112%; in experiment [20], 97%.
